Vaccinia Venus: qHTS for Stage-Specific Inhibitors of Vaccinia Orthopoxvirus: Venus Reporter Primary qHTS; Vaccinia virus Venus reporter expression, fluorescence; Potency, µM (top dose mostly 36.5 µM), for inactives: at the highest dose activity change, negative = inhibition, usual class: inhibitors; 330,000 tested, 0.46% active; AID 720580, 2013; calls by dose curve; tested in A549 cells; also: potency is read from the fitted curve at half-maximal effect; nearly all actives have a fitted effect of over 30% in size
Sm TGR block: qHTS Assay for the Inhibitors of Schistosoma Mansoni Peroxiredoxins; Schistosoma mansoni thioredoxin glutathione reductase (TGR), Q962Y6; purified TGR, DTNB reduction, TNB absorbance 405 nm; Potency, µM (titrated, usually from 114 µM), for the others: at the highest dose activity change, negative = inhibition, hits mostly inhibitors; 360,000 tested, 3% active; AID 485364, 2010; also: potency is read from the fitted curve at half-maximal effect; nearly all actives have a fitted effect of over 60% in size
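First, TGR (20 nM dispensed) and NADPH were mixed with compound. Second, a 15 min room-temperature incubation followed. Third, further NADPH and then DTNB were added to start the reaction. Finally, TNB absorbance was monitored kinetically.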
FMDV antiviral: High Throughput Screening for Foot and Mouth Disease Virus Antivirals; FMDV antiviral cell-based qHTS; Potency, µM (titrated, usually from 57.9 µM), inactives show at the highest dose activity change, negative = inhibition, actives largely listed as inhibitors; 410,000 tested, 1.2% active; AID 1159524, 2015; calls by dose curve; tested in HEK293T cells; also: read-out not given here; potency is read from the fitted curve at half-maximal effect; nearly all actives have a fitted effect of over 45% in size
HCV inhibitor: qHTS Assay for Inhibitors of Hepatitis C Virus (HCV); Huh7.5.1 HCVcc-Cre infection, luciferase reporter, 44 h; Potency, µM (series often up to 41.8 µM), for inactives: top-dose activity change, negative = inhibition, most hits filed as inhibitors; 340,000 tested, 3.4% active; AID 651820, 2012; also: potency is read from the fitted curve at half-maximal effect
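HCVcc-Cre virus at an moi near 0.5 was added right after compound to cells cultured 4 h from seeding (1,000 cells/well). Luciferase activity was determined 44 h later, 15 min after substrate addition at RT.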
HCMV antiviral: qHTS Assay for inhibitors of the human cytomegalovirus (HCMV). HFF cells, HCMV-luciferase reporter, 72 h; hits give low values. activity change, negative = inhibition, % at 57.5 µM. 410,000 tested, 4.5% active. AID 1259415, 2018; in the data active = activity change below about -60%; inconclusive = no clear call, values can overlap the other calls; inactive = above about -39%
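After 16 h attachment at 37C, HFF cells received test compound and HCMV-luciferase (1 PFU/cell); reporter luminescence read 72 h later, data normalized against buffer-only and known inhibitor Salinomycin.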
VACV mCherry inh: qHTS for Stage-Specific Inhibitors of Vaccinia Orthopoxvirus: mCherry Reporter Primary qHTS; Vaccinia virus mCherry reporter infection, fluorescence; Potency, µM (titrated, usually from 36.5 µM), without a hit: at the top dose activity change, negative = inhibition, hits mostly inhibitors; 310,000 tested, 0.63% active; calls by dose curve; tested in A549 cells; also: potency is read from the fitted curve at half-maximal effect; nearly all actives have a fitted effect of over 35% in size
An asterisk follows results filed as active; i = inactive; ? = inconclusive; . = not tested or not shown; + = active, no number; [ ] = remark or other dose. Rows were chosen to be rich in hits. Some 9.3% of all compounds tested hit in one or more screens of this group. Unless noted, calls follow the shape of the dose curve; as a rule, active = well fitted curve in the direction sought with a large enough effect; inconclusive = small, poorly fitted or top-dose-only effect, or another doubt; inactive = no such curve, though single readings can be large; an effect the other way counts as inactive or inconclusive. % is scaled to controls: 0 for no effect and ±100 for the full control effect.

SMILES	Vaccinia Venus	Sm TGR block	FMDV antiviral	HCV inhibitor	HCMV antiviral	VACV mCherry inh
COCCNCc1nc2sc(C)c(-c3ccccc3)c2c(=O)[nH]1	-5%	1%	-10%	-23%	-101*	i
CCCNC(=S)Nc1cc2oc3ccccc3c2cc1OC	.	-8%	30%	?	7	.
COc1ccc(CN2CCNCC2)c(OC)c1OC	-15%	?	0%	?	?	-19%
Cc1ccc(-n2c(SCC(=O)c3c(N)n(C)c(=O)n(C)c3=O)nc3sc4c(c3c2=O)CCCC4)c(C)c1	-16%	3%	12%	?	-68*	5%
COC(=O)c1ccc(NC(=O)CCc2nnc3ccc(NCc4ccco4)nn23)cc1	-8%	?	-2%	10%	+	i
COc1cccc(C2C(C(=O)c3cc4cccc(OC)c4o3)=C(O)C(=O)N2c2cc(C)on2)c1OC (configuration not stated)	-12%	-24%	?	1%	-26	.
CC1(Cc2ccc(Cl)cc2)C(=O)Nc2ccc(-c3cccnc3)cc21 (configuration not stated)	-10%	.	-27%	.	-66*	i
CCC(OC(=O)CN1C(=O)C(=O)c2ccccc21)C(=O)Nc1ccccc1OC (configuration not stated)	-5%	2%	-15%	-7%	-63*	-16%
CNc1ncncc1-c1ccccc1CN(C)C	.	.	-7%	.	.	.
CCc1ccc(S(=O)(=O)c2nnn3c2nc(NCc2cccs2)c2sccc23)cc1	?	1%	8%	.	-3	-1%
Cc1cc(N/N=C/c2ccccc2)nc(NCc2ccccc2)n1	?	-5%	-7%	6.3µM*	-8	10µM*
CC(=O)Nc1nc(-c2ccc([N+](=O)[O-])cc2)cs1	.	4%	7%	10%	-85*	.
CCCCCC(O)C=CC1C(O)CC(O)C1CC=CCCCC(=O)O (configuration not stated)	7%	.	-3%	.	9	-11%
O=C(Nc1ccn(CCCNCCCN2CCCC2=O)c(=O)n1)OCc1ccccc1	-4%	.	-22%	4%[8.37 µM]	-34	-11%
CN(C)CCNc1nc2sc3c(c2c(=O)n1-c1ccccc1)CCCCC3	-23%	0%	-9%	-56%	1	-1%
O=C(O)C1CC(Br)C(Br)CC1C(=O)O (configuration not stated)	-15%	.	-8%	.	-3	i
OCCN1CCN(c2ncnc3c2ncn3[C@H]2CN(Cc3cccc(C(F)(F)F)c3)C[C@@H](CO)O2)CC1	-8%	.	-1%	.	-62*	i
C/C(=N\Nc1ccc([N+](=O)[O-])cc1)c1ccc(-n2nncc2C)cc1	?	-5%	-10%	?	-66*	?
CCOC(=O)N1CCN(C(=O)CSCc2nc(-c3ccccc3C)oc2C)CC1	.	-7%	?	-28%	-23	.
CCOC(=O)c1sc(NNC(=O)c2ccc(C)cc2)nc1C	-5%[7.34 µM]	7%	26%	-18%	39	-23%[7.34 µM]
COC(=O)c1sccc1OCc1cccc(OC)c1	.	6%	16%	-20%	29	.
O=C(NCC1CCS(=O)(=O)C1)NCC1CCS(=O)(=O)C1 (configuration not stated)	.	3%	-3%	5%	12	.
Cc1cc(C)c(OCC(=O)N(Cc2ccc(N(C)C)cc2)CC2CCCO2)c(C)c1 (configuration not stated)	-21%	0%	5%	.	-19	-15%
O=C(CCn1c(=O)c2cccn2c2ccc(F)cc21)NCCc1ccccc1	-2%	-1%	-18%	10µM*	?	9%
CCCC(=O)OCCNc1cc(Sc2nccn2C)c2nonc2c1[N+](=O)[O-]	-8%	0.4µM*	35µM*	?	53	-23%
SMILES	Vaccinia Venus	Sm TGR block	FMDV antiviral	HCV inhibitor	HCMV antiviral	VACV mCherry inh
CC(=O)Nc1ccc(SCC(=O)c2cc(C)n(-c3ccccc3)c2C)cc1	-9%	-5%	14%	-1%	-60*	-17%
O=C(NCc1ccccc1)C1=C[C@H](C2CCCCC2)C[C@H](OCCCCO)O1	-18%	.	19%	-4%	4	i
CC(C)N1CCc2c(sc(NC(=O)c3ccc4ccccc4c3)c2C(N)=O)C1	.	-10%	-4%	8.9µM*	-7	.
COc1ccc(NC(=O)CSc2nnc(-c3ccccc3C)n2C)cc1	.	3%	-15%	-6%	-67*	.
COc1ccc2nc(SCC(C)=O)c(C#N)cc2c1	-19%	7%	-35%	?	27	i
O=C(O)C1CCCCC1C(=O)Nc1ccc2c(c1)OCCO2 (configuration not stated)	1%	-2%	?	28%	-7	-4%
O=c1[nH][nH]c(-c2ccccc2)c1C=Nc1ccccc1	-1%	11%	5%	19%	68	-14%
CC[C@@H]1Cc2[nH][nH]c(=O)c2[C@H](CC(C)C)O1	9%	.	-21%	.	4	40%
O=C(NCCc1ccc(Cl)cc1)C(=O)NCC(c1ccco1)S(=O)(=O)c1cccs1 (configuration not stated)	-15%	40µM*	?	.	-22	-15%
CN1CCN(c2ccc(Nc3ccnc4cc(Cl)ccc34)cc2)CC1	?	3%	-15%	?	-83*	?
Cc1ccc(-n2ncc3c2CCCC3NC(=O)c2ccoc2)cc1C (configuration not stated)	-25%	4%	-28%	?	?	?
CCOC(=O)/C(=C/c1ccco1)NC(=O)c1ccc(Br)o1	-6%	18µM*	-6%	3%	4	-3%
CC(C)(C)OC(=O)N1CCN(C(=O)c2nc[nH]c2C(=O)N2CCN(c3ccccc3)CC2)CC1	-9%	?	-9%	-7%	-3	-13%
Oc1c(Cl)cc(Cl)cc1C=Nc1cc(C(F)(F)F)ccc1N1CCc2ccccc2C1	-19%	-22%	-30%	?	-100*	i
Cc1sc(NC(=O)c2ccccc2)c(C(c2ccccn2)N2CCN(CCO)CC2)c1C (configuration not stated)	?	0%	-29%	?	-62*	?

Bioassay records (PubChem BioAssay)
